Measured values published in PubChem BioAssay (NCI).
About 83,000 compounds went through this panel and 20% of them were active in at least one assay; those are over-represented in the sample as a whole.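 Growth was measured after 48 h exposure to one concentration of compound in 96-well plates. Values under 10 count as active.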 A number with no mark means an inactive call. Active and inactive are the calls of the source.

How the values were obtained:
Assay in all cases: NCI-60 one-dose screen, 48 h (100 = growth as untreated, 0 = no growth, -100 = all killed)
Conditions in all cases: 10 µM unless noted
[1] = system: RPMI-8226 leukemia
[2] = system: OVCAR-8 ovarian
[3] = system: OVCAR-5 ovarian
[4] = system: OVCAR-4 ovarian
[5] = system: SK-OV-3 ovarian
[6] = system: IGROV1 ovarian
[7] = system: OVCAR-3 ovarian
[8] = system: NCI/ADR-RES ovarian
[9] = system: T-47D breast
[10] = system: BT-549 breast
[11] = system: MDA-MB-435 melanoma
[12] = system: SW-620 colon
[13] = system: MCF7 breast
[14] = system: HCT-116 colon
[15] = system: HCC-2998 colon
[16] = system: KM12 colon
[17] = system: HS 578T breast

| SMILES | growth [1] | growth [2] | growth [3] | growth [4] | growth [5] | growth [6] | growth [7] | growth [8] | growth [9] | growth [10] | growth [11] | growth [12] | growth [13] | growth [14] | growth [15] | growth [16] | growth [17] |
| --- | --- | --- | --- | --- | --- | --- | --- | --- | --- | --- | --- | --- | --- | --- | --- | --- | --- |
| Cc1ccc(S(=O)(=O)NCC[C@@H]2C[C@H]2c2cc3ccccc3s2)cc1 | 83.4% | 97.3% | 106% | 78.3% | 107% | 101% | 101% | 96.9% | 77.9% | 102% | 104% | 103% | 93.7% | 93.8% | 106% | 96.1% |  |
| N#CCN1C(=O)C2C3=C(CCCC3)SC2N=C1CN1CCCC1 (stereo not drawn) | 50.2% | 97.7% | 101% | 101% | 109% |  | 113% | 96.3% | 97.2% | 114% | 105% | 95.3% | 109% | 94.2% | 96.9% | 109% | 108% |
| CNc1ccc(NC)c2c1C(=O)c1ccccc1C2=O | 90.2% | 71.5% | 101% | 68.4% | 67.4% | 69% | 95.4% | 88% | 37.3% | 75.7% | 110% | 92.4% | 16% | 78% | 72.3% | 64.4% |  |
| CC(C)C(NC(=O)C1(NC(=O)OCc2ccccc2)CCCC1)C(=O)O (stereo not drawn) | 111% | 110% | 94.8% | 124% | 96.2% | 107% | 120% | 104% | 103% | 83.7% | 109% | 96.9% | 105% | 97.6% |  | 111% |  |
| O=C(Nc1ccccc1-c1nc2ccccc2c(=O)[nH]1)c1cc2ccccc2[nH]1 | 98% | 87.4% | 95.3% | 105% | 78.4% | 69.2% | 102% | 98.1% | 70.1% | 85.3% | 106% | 94.2% | 68% | 83.5% | 104% | 88.2% |  |
| CCOP(=O)(OCC)C1CP(=O)(c2ccccc2)CC(C)=C1Cl (stereo not drawn) | 69.6% | 85.7% | 97.8% | 107% | 127% |  | 104% | 93.5% | 102% | 129% | 110% | 105% | 102% | 91.5% | 102% | 109% | 112% |
| COc1cc(/C=N/NC(=O)Cn2c(C(C)C)nc3ccccc32)ccc1O | 87% | 98.8% | 94.6% | 108% | 100% | 91.1% | 108% | 99.3% |  | 100% | 100% | 95.7% | 95.1% | 82.4% |  | 97.6% | 98.2% |
| CCN1C(=O)N(CC)C2C1NN=c1s/c(=C\c3cccs3)c(=O)n12 (stereo not drawn) | 37.7% | 16.9% | 41.3% | 53.2% | 45.6% | 27.4% | -17.5% (active) | -16.5% (active) |  | 19.8% | -31.8% (active) | 20.9% | 19.9% | 15.4% | 21% | 19.8% |  |
| CCOC(=O)c1ccc(N2NC(=O)/C(=C/c3ccc([N+](=O)[O-])o3)C2=O)cc1 | 90.7% | 97.9% | 108% | 110% | 117% |  | 88.7% | 111% | 109% | 99.7% | 109% | 106% | 89.4% | 82.2% | 103% | 106% | 113% |
| Cc1cc(/C=C\c2ccc3ccccc3[n+]2C)c(O)c2ncccc12 | 14% | 6.2% (active) | 23.9% | 7.86% (active) | 20.9% | -1.34% (active) | 25.8% |  | 18% | -19.4% (active) | 6.21% (active) | 15.1% | 5.19% (active) | -8.95% (active) | -3.25% (active) | 13.7% | 32.9% |
| CCC1(C2CCCC2)NC(=O)NC1=O (stereo not drawn) | 91.3% | 109% | 80.5% | 113% | 112% | 97.5% | 111% | 109% | 93.4% | 95.3% |  | 104% | 83.9% | 99.3% |  | 116% |  |
| c1ccc2cc3nc4cc5ccccc5cc4nc3cc2c1 | 58.6% | 84.8% | 91.6% | 104% | 97.3% | 86.7% | 96.7% | 73.4% |  |  | 119% | 84.1% | 81.9% | 72.3% | 96.4% | 85.4% | 102% |
| COC(=O)c1c2c(c(C)[n+]([O-])c1C)C(=O)C(NCc1ccc(F)cc1)=CC2=O | 26.9% | -5.16% (active) | 46.2% | -38.5% (active) | 84.1% | 17.6% | -21% (active) | 10% | 6.75% (active) | 52.4% | -72.9% (active) | 6.37% (active) | -0.8% (active) | 1.27% (active) | 25.7% | 19.9% |  |
| O=C(/C=C/c1c(Cl)nc2sccn12)c1nccs1 | 83.7% | 93.9% | 73.2% | 109% | 89.8% | 101% | 90.9% | 99.3% | 87.5% |  | 91.9% | 77.8% | 76.2% | 81.1% | 102% | 89.7% |  |
| COc1ccc(S(=O)(=O)NCCNc2nccc(-c3c(-c4cccc(F)c4)nc4sccn34)n2)cc1 | 27.8% | 36.6% | 62.9% | 38.9% | 54.3% | 14.8% | 49.1% |  | 25% | 47% | 14.7% | 52.6% | 17.1% | 19.7% | 52.9% | 18.3% | 31.4% |
| OC(COc1ccccc1Cl)COc1ccccc1Cl | 81.5% | 109% | 81.9% | 105% | 107% | 96.7% | 118% | 95.9% |  | 86.6% | 94.8% | 97.9% | 94.8% | 90.9% |  | 99.2% | 102% |
| O=C(N=c1oc2ccccc2cc1-c1cc2ccccc2[nH]1)c1ccc(Cl)cc1 | 38.5% | 50.5% | 89.3% | 57.7% | 57.3% | 29.7% | 50.5% | 38.6% | 47.5% | 76% | 96.4% | 25.1% | 30.4% | 20% | 81.9% | 29.1% |  |
| NC(N)=NN=C(c1ccccc1)c1ccccc1 | 25% | 40% | 79.3% | 71% | 5.22% (active) | 48.1% | 21.3% | 59.3% | 12.2% | 44.1% | -23.8% (active) | 28.1% | 16.3% | 29% |  | 32.5% |  |
| O=C(N/N=C/C=C/c1ccc([N+](=O)[O-])o1)c1cc2ccccc2cc1O | -11.2% (active) | 0.564% (active) | -1.58% (active) | -100% (active) | -13.5% (active) | -62.6% (active) | -54.8% (active) | 0.815% (active) | -65.5% (active) | -9.91% (active) | -24.2% (active) | -75.6% (active) | -61.3% (active) | -92.8% (active) | -100% (active) | -67.3% (active) |  |
| NC[C@H](O)c1ccc(O)c(O)c1 | 104% | 96.3% | 84.4% | 123% | 102% | 118% | 108% |  |  | 88.7% |  | 105% | 110% | 95.6% | 102% | 103% |  |
